# PubChem BioAssay AID588335 (The Scripps Research Institute Molecular Screening Center, 2011)
# The campaign covered roughly 360,000 compounds. About 4,500 (1.2%) were called active. Cut-off read from the data, not from the text of the source: active = inhibition above about 30%; inactive = the rest. This excerpt belongs to a sample that is enriched for actives.
# Test: GDH-TPI coupling enzyme inhibitors, primary screen, artefact control for M. tuberculosis FBA inhibitor project, biochemical, absorbance, full deck (AID 588335);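 note: 0% = DMSO wells and 100% = wells lacking the enzyme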
# Settings: GDH-TPI coupled enzyme counterscreen, NADH absorbance; at 4.8 µM; stronger effect = higher value
row,Compound,inhibition
1,COc1ccc(/C=C2\N=C3CCCN3C2=O)cc1,45.7% (active)
2,Cc1ccc(-n2c(SCC(=O)NCCC3=CCCCC3)nc3n[nH]c(C)c3c2=N)cc1Cl,-1.52% (inactive)
3,COc1ccc(SC[C@H](Cc2ccccc2)N2CCN(CCc3ccccc3)CCC2=O)cc1,3.36% (inactive)
4,CCCNS(=O)(=O)c1ccc(CCC(=O)NCc2cccnc2)cc1,1.83% (inactive)
5,O=C(COC(=O)COc1cc(Cl)c(Cl)cc1Cl)NC1CC1,7.02% (inactive)
6,CCOC(=O)c1ccc(COC(=O)c2cc(=O)[nH]c3ccccc23)o1,7.46% (inactive)
7,O=C(NCCCNC(=O)c1ccccc1Cl)c1cnccn1,-2.33% (inactive)
8,COc1ccc(Cn2cc(CN3CCS(=O)(=O)N(Cc4ccc(-c5cccc(Cl)c5)cc4)C(C)C3=O)nn2)cc1 (centres undefined),12.3% (inactive)
9,COc1ccc(Cl)cc1C=CC=Nc1ccc(S(N)(=O)=O)cc1,5.17% (inactive)
10,Cc1c(/C=N/N2C(=O)C3C4C=CC(C4)C3C2=O)c2ccccc2n1C (centres undefined),21.5% (inactive)
11,COc1cc(NC(=O)C2=CC(c3ccc(C)cc3)=NS(=O)(=O)N2C)cc(OC)c1OC,27.7% (inactive)
12,CN(C(=O)COC(=O)c1cc(=O)[nH]c2ccccc12)C1CCCCC1,10.5% (inactive)
13,COc1ccc(/C=N/Nc2ncnc3sc4c(c23)CCCC4)cc1O,34.2% (active)
14,COc1cc(/C=C/C(=O)OCC(=O)NCCCc2ccccc2)ccc1O,19.3% (inactive)
15,O=C(CNC(=O)C1COc2ccccc2O1)N/N=C/c1cc(Br)c(O)c(Br)c1 (centres undefined),33.5% (active)
16,CC1(Oc2ccc(Cl)cc2)CCN(Cc2csc3ccccc23)C1 (centres undefined),-8.04% (inactive)
17,CCN(CC)c1ccc(C(=O)OCC(=O)c2ccco2)cc1,31.4% (active)
18,CCc1nn(CCCC(=O)Nc2ccc(C)cc2C)c(=O)c2cc3occc3n12,5.68% (inactive)
19,COC(=O)c1ccc(NC(=O)C23CC4CC(C2)CC(n2cnc(Cl)n2)(C4)C3)cc1,7.31% (inactive)
20,COc1ccccc1/C=C/C(=O)NC(=S)N1CCOCC1,18.2% (inactive)

row,Compound,inhibition
1,CC(=O)c1cnc(-c2ccccc2)s1,10.1% (inactive)
2,Cc1ccc(NC(=O)/C(=C/c2ccc([N+](=O)[O-])cc2)NC(=O)c2ccccc2)cc1,49.4% (active)
3,CCN(CC(=O)NC(=O)NCc1ccccc1)Cc1nc2ccccc2c(=O)[nH]1,-1.22% (inactive)
4,CCCSc1nc2sc3c(c2c(=O)n1-c1ccc(OC)cc1)CCN(C)C3,14.5% (inactive)
5,Cc1ccc(-c2cc(C(=O)N/N=C/C=C/c3ccco3)c3ccccc3n2)cc1C,52.1% (active)
6,CCOc1cc(/C=N/NC(=O)c2cccc(S(=O)(=O)N3CCOCC3)c2)ccc1OCC(=O)N(C)C,26.9% (inactive)
7,Cc1csc(=O)n1CC(=O)Nc1ccc(S(C)(=O)=O)cc1,-3.52% (inactive)
8,COc1ccc(S(=O)(=O)N2CCCC2CNC(=O)C(=O)NC2CC2)cc1 (centres undefined),-18% (inactive)
9,Cc1ccc(C(=O)NNC(=O)c2cc3cc4ccccc4nc3s2)cc1,10.2% (inactive)
10,COCOc1cc(O)c(C(=O)/C=C/c2ccc(OCOC)c(OCOC)c2)c(OCOC)c1,6.25% (inactive)
11,CCOc1cc(/C=N/NC(=O)c2ccncc2)cc(Br)c1O,0% (inactive)
12,Cc1cc(C)c(C)c(S(=O)(=O)N2CCN(C(=O)c3ccc4c(=O)n5c(nc4c3)CCC5)CC2)c1C,5.92% (inactive)
13,COc1cc(OC)cc(C(=O)Nc2ccc(-c3nc4ccccc4o3)c(O)c2)c1,31.5% (active)
14,O=C(Oc1cccc(NC2=NS(=O)(=O)c3ccccc32)c1)c1ccncc1,0.95% (inactive)
15,Cc1ccc(-n2nc3cc(C)c(NC(=O)c4cccnc4)cc3n2)cc1,15.4% (inactive)
16,CC1(C)Cc2ccccc2-c2nnc(-c3cccc(O)c3)n21,3.02% (inactive)
17,CCN(CC)CCn1c(N)c(S(=O)(=O)c2ccccc2)c2nc3ccccc3nc21,31% (active)
18,Cc1ccc(C(=O)O)cc1N1C(=O)CCCC1=O,2.24% (inactive)
19,O=C(O)/C=C\C(=O)Nc1ccc(OCc2ccccc2)cc1,5.18% (inactive)
20,C=CCn1c(CCNC(=O)c2cccs2)n[nH]c1=S,-2.53% (inactive)

row,Compound,inhibition
1,COc1ccc(C2=NS(=O)(=O)N(C)C(C(=O)N3CCCCC3)=C2)cc1,24.4% (inactive)
2,CC(c1ccco1)N(C(=O)c1ccc(S(=O)(=O)N2CCCCC2)cc1)c1ccccn1 (centres undefined),3.73% (inactive)
3,CCSC(C)CC1C/C(=N/O)c2c(C)noc2C1 (centres undefined),-6.62% (inactive)
4,CC1(C)CC(N2CCN(C(c3ccccc3)c3ccccc3)CC2)=CC(=[N+]2CCCCC2)C1,42% (active)
5,Cc1ccc2oc(=O)c3cnn(CC(=O)N(Cc4ccco4)C4CCCCC4)c3c2c1,0% (inactive)
6,NC1=NOC(=O)C1C1CCCCC1 (centres undefined),-5.11% (inactive)
7,Cc1ccccc1NC(=O)Cc1nc(COC(=O)C(C)(C)Oc2ccc(Cl)cc2)cs1,-5.31% (inactive)
8,COc1ccc(OC)c(/C=N/NC(=O)CSc2nnc(C)n2-c2ccccc2)c1,30.2% (inactive)
9,Cc1cccc(C)c1NC(=O)CNC(=O)c1ccc2c(c1)OCCO2,-1.08% (inactive)
10,CC1=NNC(=O)C1CCC(=O)N/N=C\c1cccc(Cl)c1 (centres undefined),-3.82% (inactive)
11,N#CCCCn1c(O)c(N=NC(=O)C(O)c2ccccc2)c2ccccc21 (centres undefined),42% (active)
12,O=S(=O)(Nc1ccccc1)c1ccc(NS(=O)(=O)c2cccs2)cc1,14.9% (inactive)
13,OC(c1ccccc1)c1nc(/C=C/c2ccc(C(F)(F)F)cc2)cs1 (centres undefined),7.08% (inactive)
14,Cc1ccc(NC(=O)C(=O)NCc2ccco2)c(C)c1,2.52% (inactive)
15,O=C1Nc2ccc([N+](=O)[O-])cc2C1=Nc1cccc(CO)c1,15.1% (inactive)
16,COc1ccc(N2C(=O)/C(=C\c3ccco3)N=C2SCC(N)=O)cc1Cl,8.83% (inactive)
17,Fc1cc(Br)ccc1NC(=S)Nc1cccnc1,-0.63% (inactive)
18,CC(C)(C)c1csc(NC2=NS(=O)(=O)c3ccccc32)n1,36.1% (active)
19,Cc1cn(C2CC(O)C(CO)O2)c(=O)n(CCCc2ccccc2)c1=O (centres undefined),-7.8% (inactive)
